Results taken from PubChem BioAssay (Tox21).
Results filed as inconclusive are left out. Some compounds were tested as several samples or in several runs, with calls that do not always agree. Activity calls are given as the source filed them. Calls follow the shape of the dose curve; as a rule, active = well fitted activation curve with a large enough effect in the repeat runs; inconclusive = weak or mixed curves; inactive = flat fitted curve, though single readings scatter.

Experiment: A CellTox Green Cytotoxicity Assay to monitor cytotoxicity in HEK293 cells - 32 hour (AID 1224881); also: nearly all actives have a fitted effect of over 40% in size
Conditions: CellTox Green fluorescence; series mostly up to 76.8 µM; cytotoxicity increase: at the top concentration
Description: National Center for Advancing Translational Sciences [NCATS]
NIH Chemical Genomics Center [NCGC]
U.S. Environmental Protection Agency [EPA]
National Institutes of Environmental Health Sciences [NIEHS]
National Toxicology Program [NTP]
Cell-based models are critical for drug discovery. Determining the natural cytotoxic effects resulting from test compounds is an essential research activity. A CellTox Green Cytotoxicity Assay to monitor cytotoxicity in real time of continues cell culture during 40 hours of the compound treatment was used to screen Tox21 10K library compounds in Hek293 cells. CellTox Green Cytotoxicity Assay is a nonlytic, homogeneous, biofluorescent method to measure cytotoxicity in cell culture after experimental manipulation. The assay system uses a proprietary asymmetric cyanine dye that is excluded from viable cells but preferentially stains the dead cell's DNA. […] Viable cells produce no appreciable increases in fluorescence. Therefore, the fluorescence signal produced by the binding interaction with dead cell DNA is proportional to cytotoxicity.
The mixture of Hek293 cell suspension and reagents were dispensed at 600cells/6 ul/well in 1536-well tissue culture treated black solid bottom plates using a Multidrop dispenser. After the assay plates were incubated at a 37 C/5% CO2 incubator for 5 hours, 23 nL of compounds dissolved in DMSO, positive and negative controls was transferred to the assay plate by a pintool work station. The plates were incubated at 37 C for 40 hours. The fluorescence intensity were measured at 0h, 8h, 16h, 24h, 32h and 40h time points using ViewLux plate reader during compound treatment.
% is scaled to controls: 0 for no effect and ±100 for the full control effect; potency is read from the fitted curve at half-maximal effect.

SMILES | cytotoxicity increase | Potency
CCCC1CCC(=O)CC1 | -0.27% (inactive) | 
Oc1c(I)cc(Cl)c2cccnc12 |  | 10.9 µM (active) and inactive
CN(C)C(=O)COC(=O)Cc1ccc(OC(=O)c2ccc(N=C(N)N)cc2)cc1 | -7.82% [at 35.3 µM] (inactive) | 
OC1CCCc2ccccc21 (stereo not given) | -1.09% (inactive) | 
CCOC(=O)Cn1cccc1-c1nc(-c2ccc(OC)cc2)c(-c2ccc(OC)cc2)s1 | 8.04% [at 35.3 µM] (inactive) | 
OC[C@H]1O[C@H](O[C@H]2O[C@H](CO)[C@@H](O)[C@H](O)[C@H]2O)[C@H](O)[C@@H](O)[C@@H]1O | 3.41% (inactive) | 
Oc1ccccc1O |  | inactive
Cc1nc(-c2ccc(Cl)cc2)oc1COC(C)(C)C(=O)O | -5.86% [at 35.3 µM] (inactive) | 
CC(C)CCCCCOC(=O)CCS | -1.55% (inactive) | 
Cc1c(C)c2c(c(C)c1O)CC[C@@](C)(CCC[C@H](C)CCC[C@H](C)CCCC(C)C)O2 | -13.5% (inactive) | 
S=C([S-])NCCNC(=S)[S-].S=C([S-])NCCNC(=S)[S-].[Mn+2].[Zn+2] | -12.8% [at 35.3 µM] (inactive) | 
CN(C)Cc1ccccc1O | 6.68% (inactive) | 
O=C(O)[C@H](O)[C@@H](O)[C@H](O[C@@H]1O[C@H](CO)[C@H](O)[C@H](O)[C@H]1O)[C@H](O)CO | -14.2% [at 35.3 µM] (inactive) | 
C1CCC(SSC2CCCCC2)CC1 | 22.1% (inactive) | 
CC(C)=CCC1=C(O)c2ccccc2C(=O)C1=O | -11.4% (inactive) | 
CC(C)OC(=O)C(O)(CC(=O)O)CC(=O)O | -10.3% (inactive) | 
CC(C)=CCNc1ncnc2c1ncn2[C@@H]1O[C@H](CO)[C@@H](O)[C@H]1O | -5.21% [at 35.3 µM] (inactive) | 
Nc1ccc(Oc2ccc(Cl)cc2)cc1 | 13.3% (inactive) | 
C[C@H]1NCc2cc(-c3ccc4c(=O)c(C(=O)O)cn(C5CC5)c4c3OC(F)F)ccc21 | -2.38% [at 15.8 µM] (inactive) | 
CC1=Nc2ccccc2C1(C)C | -0.472% (inactive) | 

SMILES | cytotoxicity increase | Potency
O=C1CCc2cc(OCCCCc3nnnn3C3CCCCC3)ccc2N1 | -0.617% [at 35.3 µM] (inactive) | 
c1ccsc1 | -1.28% (inactive) | 
Fc1ccc(C(c2ccc(F)cc2)N2CCNCC2)cc1 | 8.82% [at 35.3 µM] (inactive) | 
COC(C)=O | -6.45% (inactive) | 
C=CCCC(=O)/C=C/C1C(C)=CCCC1(C)C (stereo not given) |  | 24.5 µM (active)
CC(CO)Oc1ccccc1 (stereo not given) | 7.37% (inactive) | 
COC(=O)C1=C(C)NC(C)=C(C(=O)OCCN2CCN(C(c3ccccc3)c3ccccc3)CC2)C1c1cccc([N+](=O)[O-])c1 (stereo not given) | -1.51% [at 35.3 µM] (inactive) | 
O=c1oc2cc(O)ccc2c2oc3cc(O)ccc3c12 | -5.4% (inactive) | 
Cc1c(F)c(N2CCNC(C)C2)cc2c1c(=O)c(C(=O)O)cn2C1CC1 (stereo not given) | -13.2% [at 35.3 µM] (inactive) | 
CCCCCCCC/C=C\CCCCCCCCN |  | 23.9 µM (active)
Cc1ccc(O)c(N)c1 | -1.93% (inactive) | 
OC12N=C(c3ccccc3)SC1Cc1cc(Cl)ccc12 (stereo not given) | -3.63% (inactive) | 
CC(C)(C)NSc1nc2ccccc2s1 | -7.99% (inactive) | 
CCc1ccc(Br)cc1 | -0.939% (inactive) | 
CN1CCCCC1CCN1c2ccccc2Sc2ccc(S(C)=O)cc21 (stereo not given) | 5.78% [at 35.3 µM] (inactive) | 
Cc1cc(C)c(/C=C2\C(=O)Nc3ccccc32)[nH]1 |  | 10.7 µM (active)
COc1cc(/C=C/c2ccccc2)oc(=O)c1 | 8.18% (inactive) | 
CCCNCCC | -3.77% (inactive) | 
Cc1cc(C(C)(C)C)cc(C)c1CC1=NCCN1 | -12.3% [at 35.3 µM] (inactive) | 
CC(=O)c1ccc(C(C)=O)cc1 | -8.26% (inactive) | 
